Results taken from PubChem BioAssay (EPA / NIEHS).
Records with an inconclusive call do not appear. Active and inactive are the calls of the source. Rule for the calls: active = hit-call score of the fitted dose curve at least 0.9, where 1 is the maximum; inconclusive = response in the unintended direction; inactive = score below 0.9.

Each compound was assayed against Oxysterols receptor LXR-alpha (Homo sapiens) (UniProt Q13133) (assay: ATG_LXRa_TRANS: Attagene TRANS-FACTORIAL HepG2 Assay for human Liver X Receptor alpha (LXRa) (AID 2282980)). Details: HepG2 Attagene TRANS reporter, LXRa transactivation.
Sequence of Oxysterols receptor LXR-alpha (Homo sapiens) (Q13133 whole entry, looked up): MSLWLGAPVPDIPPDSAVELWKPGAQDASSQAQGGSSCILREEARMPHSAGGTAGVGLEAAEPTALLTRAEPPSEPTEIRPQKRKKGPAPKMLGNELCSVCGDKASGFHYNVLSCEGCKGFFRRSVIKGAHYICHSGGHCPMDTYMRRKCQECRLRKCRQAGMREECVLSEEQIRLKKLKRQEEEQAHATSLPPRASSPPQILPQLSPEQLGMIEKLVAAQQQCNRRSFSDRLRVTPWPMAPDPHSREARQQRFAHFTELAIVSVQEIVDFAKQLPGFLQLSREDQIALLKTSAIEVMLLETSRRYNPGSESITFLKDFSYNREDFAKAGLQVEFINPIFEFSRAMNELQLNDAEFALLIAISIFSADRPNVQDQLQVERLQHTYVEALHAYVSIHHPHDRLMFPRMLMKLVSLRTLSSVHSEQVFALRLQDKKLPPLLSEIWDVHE
Description: ATG_TRANS is a cell-based, multiplexed-readout assay that uses HepG2, a human liver cell line, with measurements taken at 24 hours after chemical dosing in a 24-well plate.ATG_LXRa_TRANS is one of 30 assay component(s) measured or calculated from the ATG_TRANS assay. It is designed to make measurements of mRNA induction, a form of inducible reporter, as detected with fluorescence intensity signals by Reverse transcription polymerase chain reaction (RT-PCR) and Capillary electrophoresis technology.Data from the assay component ATG_LXRa_TRANS was analyzed into 1 assay endpoint. This assay endpoint, ATG_LXRa_TRANS, was analyzed in the positive analysis fitting direction relative to DMSO as the negative control and baseline of activity. Using a type of inducible reporter, measures of mRNA for gain-of-signal activity can be used to understand the reporter gene at the transcription factor-level as they relate to the gene NR1H3. Furthermore, this assay endpoint can be referred to as a primary readout, because this assay has produced multiple assay endpoints where this one serves a reporter gene function. To generalize the intended target to other relatable targets, this assay endpoint is annotated to the nuclear receptor intended target family, where the subfamily is non-steroidal.
Human liver HepG2 cells are transiently transfected with multiple reporter transcription units (MRTUs) in 6-well plates using FuGene 6 reagent (Roche; 3 ml FuGene/1 mg DNA). The MRTU constructs are regulated by a cis-regulating element (promoter). […] A major difference between the CIS and TRANS system is that in CIS activities of endogenous TFs are measured, whereas the TRANS assay evaluates changes in activities of exogenous, chimeric NR-Gal4 proteins. […] At the end of 24 hour incubation, total RNA was isolated using TriZol reagent (Invitrogen). The isolated RNA is then reverse-transcribed using oligo(dT) primer and Mo-MLV reverse transcriptase (Invitrogen) with DNAse I (Ambion) treatment for 30 min. The one-tenth of the produced cDNA was amplified by PCR using Taq DNA polymerase (Invitrogen) and two reporter sequence-specific primers. The PCR products were fluorescently labeled by primer extension with 6-arboxyfluorescein (6-FAM) 5'-labeled reporter sequence-specific primer (2 min at 95 C, 20 s at 68 C and 10 min at 72 C) and these products were digested with 5U of HpaI (New England Biolabs) for 2h at 37 C. The fragments were purified using Qiaquick PCR columns (Qiagen), analyzed on an ABI 3130xL genetic analyzer (Applied Biosystems) with peak positions identified by using a set of X-rhodamine (ROX)-labeled MapMarker1000 molecular weight standards (BioVentures). The raw capillary electrophoresis data was processed using Attagraph software (Attagene).
For `CC(C)(C)C(=O)CCl`, the outcome was “inactive”.
For `ClCCCCCCCl`, the outcome was “inactive”.
In the case of `Nc1ccc([N+](=O)[O-])cc1N`, the outcome is reported as “inactive”.
With `CN(C)C(=O)C(c1ccccc1)c1ccccc1` the outcome was “inactive”.
For `CCC(Br)(CC)C(=O)NC(N)=O`, the outcome was “inactive”.
For `O=[N+]([O-])c1cc([N+](=O)[O-])c2ccccc2c1`, the outcome was “inactive”.
`[Cl-].[Cl-].[Cl-].[Yb+3]` was tested, and the outcome was “inactive”.
`N#Cc1cccc(C#N)c1` was tested, and the outcome was “inactive”.
`COc1ncc(F)c2nc(S(=O)(=O)Nc3c(F)cccc3F)nn12` was tested, and the outcome was “inactive”.
In the case of `COC(C)(C)CCC[C@H](C)C/C=C/C(C)=C/C(=O)OC(C)C`, the outcome is reported as “inactive”.
With `BrCBr` the outcome was “inactive”.
In the case of `CCOC(=O)N(C)N=O`, the outcome is reported as “inactive”.
With `CN(C)CCC#N` the outcome was “inactive”.
For `COC(=O)c1ccccc1S(=O)(=O)NC(=O)Nc1nc(C)cc(C)n1`, the outcome was “inactive”.
With `O=C(CCl)c1ccccc1` the outcome was “inactive”.
`C[C@]12CC[C@H](O)C[C@H]1CC[C@@H]1[C@@H]2C[C@@H](O)[C@]2(C)[C@@H](C3=CC(=O)OC3)CC[C@]12O` was tested, and the outcome was “inactive”.
`CCOP(=O)(OCC)Oc1ccc([N+](=O)[O-])cc1` was tested, and the outcome was “inactive”.
`[N-]=[N+]=CC(=O)OC[C@H](N)C(=O)O` was tested, and the outcome was “inactive”.
`CC(C)C#N` was tested, and the outcome was “inactive”.
In the case of `CCCOC(=O)c1ccccc1C(=O)OCCC`, the outcome is reported as “inactive”.
For `CCOC(=O)C1OC1(C)c1ccccc1` (stereo not given), the outcome was “inactive”.
For `Oc1ccc(Cl)cc1`, the outcome was “inactive”.
In the case of `O=C(NC(=O)c1c(F)cccc1F)Nc1ccc(Oc2ccc(C(F)(F)F)cc2Cl)cc1F`, the outcome is reported as “inactive”.
`Oc1ccc(C2(c3ccc(O)cc3)c3ccccc3-c3ccccc32)cc1` was tested, and the outcome was “inactive”.
In the case of `CCCCCCCCCCCCCCCC[N+](C)(C)C`, the outcome is reported as “inactive”.
For `CCCCOP(=O)(O)OCCCC`, the outcome was “inactive”.
For `C=C(Cl)Cl`, the outcome was “inactive”.
With `CCCC=NO` the outcome was “inactive”.
In the case of `CC(C)(Cl)Cl`, the outcome is reported as “inactive”.
With `CCC(=O)c1ccc(Cl)cc1` the outcome was “inactive”.
With `O=[N+]([O-])c1cc(C(F)(F)F)c(Cl)c([N+](=O)[O-])c1Cl` the outcome was “inactive”.
For `Cc1ccc(C)c2ccccc12`, the outcome was “inactive”.
`CC(C)(O)C#N` was tested, and the outcome was “inactive”.
For `O=C1Nc2ccc(Cl)cc2C(c2ccccc2)=NC1O` (stereo not given), the outcome was “inactive”.
For `Cc1ccc(N(SC(F)(Cl)Cl)S(=O)(=O)N(C)C)cc1`, the outcome was “inactive”.
In the case of `CC(=O)C=Cc1ccccc1`, the outcome is reported as “inactive”.
In the case of `C[C@]12CC[C@H]3[C@@H](CC[C@@]45O[C@@H]4C(O)=C(C#N)C[C@]35C)[C@@H]1CC[C@@H]2O`, the outcome is reported as “inactive”.
`CCOP(=O)(OCC)OCC` was tested, and the outcome was “inactive”.
For `CC(O)CN(CC(C)O)CC(C)O` (stereo not given), the outcome was “inactive”.
With `O=P(O)(Oc1ccccc1)Oc1ccccc1` the outcome was “inactive”.
